JMJD2A Tudor: JMJD2A Tudor domain (human) inhibition; Potency, µM (doses to about 114 µM), for inactives: top-dose activity change, negative = inhibition, usual class: inhibitors; O75164; 4.4% of 390,000 active; AID 504339; AlphaScreen JMJD2A-Tudor / H3K4me3 peptide binding; also: potency is read from the fitted curve at half-maximal effect; % is scaled to controls: 0 for no effect and ±100 for the full control effect; nearly all actives have a fitted effect of over 50% in size
BAZ2B inh: blocks human BAZ2B. 4.4% of 360,000 active. AlphaScreen BAZ2B-H3K14Ac peptide displacement. Potency, µM (series often up to 114 µM), without a hit: top-dose activity change, negative = inhibition, usual class: inhibitors; also: potency is read from the fitted curve at half-maximal effect; % is scaled to controls: 0 for no effect and ±100 for the full control effect; nearly all actives have a fitted effect of over 60% in size
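Protein-peptide AlphaScreen: BAZ2B 50 nM, b-H3K14Ac 50 nM, 1x PBS pH 7.4 + 0.01% Tween-20. Preincubation 30 min RT; cpd 30 min RT (top 110 uM); beads 20 min RT, light-protected.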
HP1b chromo inh: blocks HP1-beta chromodomain binding to methylated histone tails; 0.56% of 390,000 active; AlphaScreen HP1-beta / biotin-H3K9me3 peptide binding; P83916; Potency, µM (top dose mostly 114 µM), inactives show at the highest dose activity change, negative = inhibition, usual class: inhibitors; also: potency is read from the fitted curve at half-maximal effect; nearly all actives have a fitted effect of over 70% in size
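AlphaScreen: HP1-beta (50 nM) preformed 30 min with biotin-H3(1-18)K9me3 peptide (50 nM) in PBS pH 7.4, 0.01% Tween-20. Compound added for 30 min at RT, then streptavidin donor/nickel chelate acceptor beads (10 ug/mL) for 30 min.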
CtBP-E1A blk: inhibitors of CtBP/E1A interaction; AID 651724; AlphaScreen GST-E1A/His-CtBP binding, 1536-well; hits give low values; 0.49% of 340,000 active; activity change, % (test concentration not listed); in the data active = activity change below about -65%; inconclusive = mostly about -30% to -63%; also: % is scaled to controls: 0 for no effect and ±100 for the full control effect
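Steps: dispense buffer (Tris pH 8.0, NaCl 300 mM, TCEP 1 mM, BSA, Tween 20); add 5X protein mix (GST-E1A, His-CtBP, 125 nM each); pin 23 nL compound; 2 h at 37 °C, dark; add 5X beads (50 ug/mL); 1 h; read.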
G9a inh: G9a (human) methyltransferase inhibition; G9a H3K9 monomethylation, AlphaScreen, 2 h; Potency, µM (highest dose often 102 µM), for the others: at the highest dose activity, negative = inhibition, usual class: inhibitors; Q96KQ7; 8.8% of 350,000 active; AID 504332; also: potency is read from the fitted curve at half-maximal effect; % is scaled to controls: 0 for no effect and ±100 for the full control effect; nearly all actives have a fitted effect of over 75% in size
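Step 1: enzyme (final 20 nM) with compound, 15 min RT. Step 2: substrate peptide 500 nM and SAM 20 uM, 2 h RT. Step 3: anti-H3K9me1 antibody and AlphaScreen beads, 10 min, then plate read.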
Six1-Eya2 blk: inhibitors of human Six1/Eya2 interaction | Q15475+O00167 | AlphaScreen GST-Six1/His-Eya2 binding, biochemical; hits give low values | activity change, % (no concentration beside the values) | 0.56% of 360,000 active; in the data active = activity change below about -65%; inconclusive = mostly about -30% to -63%; also: % is scaled to controls: 0 for no effect and ±100 for the full control effect
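GST-Six1 + His-Eya2 (5X stock: 250/500 nM); Tris pH 8.0, 300 mM NaCl, 0.05% BSA, 0.02% Tween 20; GSH donor/Ni acceptor beads; 1 h 37 °C dark; AlphaScreen readout.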
Active calls of the source: *; [ ] = dose if it differs, or a comment. Only some compounds are listed: those with a hit (about 10% of all), similar ones and a draw of the others. Unless noted, calls follow the shape of the dose curve; as a rule, active = well fitted inhibition curve with a large enough effect; inconclusive = small, poorly fitted or top-dose-only effect; inactive = no such curve, though single readings can be large or run the other way.

For Cc1ccc(-c2nc(Nc3ccc(N4CCOCC4)cc3)c3ccccc3n2)cc1 the results were JMJD2A Tudor 39.8µM*, BAZ2B inh 31.6µM*, HP1b chromo inh inconclusive, CtBP-E1A blk -9.8 and Six1-Eya2 blk -18.7.
`COC(=O)CCCSc1nccn1-c1ccccc1` gave JMJD2A Tudor -18.5%, BAZ2B inh inconclusive, HP1b chromo inh 27.3%, CtBP-E1A blk -3.1, G9a inh 44.7µM* and Six1-Eya2 blk -1.4.
CC(=O)N1CCN(c2ccc(NCc3ccc(C)s3)cc2)CC1 was read as JMJD2A Tudor inconclusive, BAZ2B inh 9.5%, HP1b chromo inh -14.2%, CtBP-E1A blk -5.8, G9a inh 44.7µM* and Six1-Eya2 blk 15.8.
`CC(C)C(=O)N1c2nc(-c3ccco3)nn2C2(CCCCC2)[C@@H]2CCCC[C@@H]21` gave JMJD2A Tudor -13.6%, BAZ2B inh inconclusive, HP1b chromo inh 40.7% and G9a inh inconclusive.
Cc1ccc2nc(N(CCCN(C)C)C(=O)c3sc4ccccc4c3Cl)sc2c1 was read as JMJD2A Tudor 44.7µM*, BAZ2B inh inconclusive, HP1b chromo inh inconclusive, CtBP-E1A blk -26.8, G9a inh 50.1µM* and Six1-Eya2 blk inconclusive.
For CC(=O)N1CCc2c(sc(NC(=O)C3CCCCC3)c2C(N)=O)C1 the results were JMJD2A Tudor -9.0%, BAZ2B inh 5.3%, HP1b chromo inh 41.4%, CtBP-E1A blk -1.5, G9a inh inconclusive and Six1-Eya2 blk -0.5.
Screening COc1cc(/C=C2/CCCC(C(=O)C(F)(F)F)=C2O)ccc1O returned JMJD2A Tudor -27.1%, BAZ2B inh inconclusive, HP1b chromo inh -6.8%, CtBP-E1A blk 1.3, G9a inh -125.8%[59 µM] and Six1-Eya2 blk 3.7.
CN(C)c1ccc(O)c2c1CC1CC3[C@@H](N(C)C)C(=O)C(C(N)=O)=C(O)[C@]3(O)C(=O)C1=C2O (stereo partly drawn) was read as JMJD2A Tudor -12.2%, BAZ2B inh 3.55µM*, HP1b chromo inh 26.5%, CtBP-E1A blk -23.8, G9a inh 10µM* and Six1-Eya2 blk inconclusive.
For Cc1cccc(C)c1OCc1nnc(SCC(=O)Nc2cccc(C(=O)N3CCOCC3)c2)n1C the results were JMJD2A Tudor inconclusive, BAZ2B inh -2.9%, HP1b chromo inh 8.9%, CtBP-E1A blk -2.9, G9a inh 9.2%[59 µM] and Six1-Eya2 blk -3.8.
Screening Fc1ccc(-n2c(CN3CCCCC3)n[nH]c2=S)cc1 returned JMJD2A Tudor inconclusive, BAZ2B inh -11.0%, HP1b chromo inh 41.2%, CtBP-E1A blk 0.0, G9a inh 44.7µM* and Six1-Eya2 blk 21.6.
For O=c1cnnc(N/N=C/c2cccs2)[nH]1 the results were JMJD2A Tudor -28.0%, BAZ2B inh 79.4µM*, HP1b chromo inh 15.9%[57 µM] and Six1-Eya2 blk inconclusive.
Screening CCOC(=O)COc1ccc(C(=O)CC)cc1OC returned JMJD2A Tudor 2.1%, BAZ2B inh -1.7%, HP1b chromo inh 24.8%, G9a inh 6.8% and Six1-Eya2 blk -0.5.
`COc1cc(OC)c(OC)cc1CN1CCN(S(=O)(=O)c2ccc(NC(C)=O)cc2)CC1` gave JMJD2A Tudor 1µM*, BAZ2B inh 50.1µM*, HP1b chromo inh inconclusive, CtBP-E1A blk -1.0 and Six1-Eya2 blk -1.7.
For Cc1ccc(Nc2c(-c3ccc(C)cc3)nc3c(C)cccn23)cc1 the results were JMJD2A Tudor inconclusive, HP1b chromo inh inconclusive and G9a inh 11.2µM*.
Screening COc1ccc(CN2CCC(C(N)=O)CC2)cc1OCc1ccccc1 returned JMJD2A Tudor 31.6µM*, BAZ2B inh inconclusive, HP1b chromo inh inconclusive, CtBP-E1A blk -0.6 and Six1-Eya2 blk 3.7.
CCCCOc1ccc(C(=O)NCC(=O)NC2CCN(Cc3ccccc3)CC2)cc1 was read as JMJD2A Tudor -28.3%, BAZ2B inh -16.9%, HP1b chromo inh -4.1%, CtBP-E1A blk -7.0, G9a inh inconclusive and Six1-Eya2 blk 3.1.
For CCC(=O)Nc1cc(ON=C(C)C)cc([N+](=O)[O-])c1 the results were JMJD2A Tudor 2.3%, BAZ2B inh -29.1%, HP1b chromo inh 31.0%, CtBP-E1A blk -17.5, G9a inh 14.5% and Six1-Eya2 blk 1.6.
O=C(CSc1nc2cc(Cl)ccc2s1)c1ccco1 was read as JMJD2A Tudor 29.5%, BAZ2B inh 43.6%, HP1b chromo inh 55.7%, CtBP-E1A blk 12.5, G9a inh 15.1% and Six1-Eya2 blk 5.7.
`Oc1ccc2ccccc2c1CN1CCN(C/C=C/c2ccccc2)CC1` gave JMJD2A Tudor inconclusive, BAZ2B inh inconclusive, HP1b chromo inh 9.6%, CtBP-E1A blk inconclusive, G9a inh 10µM* and Six1-Eya2 blk -18.3.
`S=C1SCN(Cc2cccnc2)CN1Cc1ccccc1` gave JMJD2A Tudor -4.8%, BAZ2B inh -27.8%, HP1b chromo inh 24.0%, CtBP-E1A blk 5.3, G9a inh 1.1% and Six1-Eya2 blk -3.8.
CSc1ncccc1C(=O)N1CCN(S(=O)(=O)c2cc(C)ccc2C)CC1 was read as JMJD2A Tudor -4.7%, BAZ2B inh -15.4%, HP1b chromo inh 33.7%, CtBP-E1A blk 2.6, G9a inh -8.6% and Six1-Eya2 blk -4.1.
For CCc1c(C)sc(NC(=O)c2cc(C)on2)c1C#N the results were JMJD2A Tudor -9.3%, BAZ2B inh 1.6%, HP1b chromo inh 4.7%, CtBP-E1A blk 2.6 and Six1-Eya2 blk 1.5.
`COc1cc(C2Oc3cc(C4Oc5cc(O)cc(O)c5C(=O)C4O)ccc3OC2CO)ccc1O` (stereo not drawn) gave JMJD2A Tudor -13.8%, BAZ2B inh -30.5%, HP1b chromo inh 18.9%, CtBP-E1A blk -16.1, G9a inh 50.1µM* and Six1-Eya2 blk -4.1.
Screening CCOc1ccc(N2C(=O)/C(=C/c3cccs3)N(CC(=O)OC)C2=S)cc1 returned JMJD2A Tudor -4.5%, BAZ2B inh -27.5%, HP1b chromo inh 19.4%, CtBP-E1A blk 0.7, G9a inh 8.0% and Six1-Eya2 blk 0.6.
`COc1ccc(/C=N/Nc2ccc([N+](=O)[O-])cc2)cc1O` gave JMJD2A Tudor inconclusive, BAZ2B inh 50.1µM*, HP1b chromo inh inconclusive, CtBP-E1A blk -0.6, G9a inh inconclusive and Six1-Eya2 blk 9.9.
Screening CC[C@@]1(c2ccccc2)C(=O)N(C(=O)OC)N1C(=O)OC returned JMJD2A Tudor -10.5%, BAZ2B inh -34.1%, HP1b chromo inh 64.0%, CtBP-E1A blk 2.7, G9a inh 28.2µM* and Six1-Eya2 blk 6.5.

Screens: PubChem, National Center for Advancing Translational Sciences (NCATS)
